PNC inhibitor = blocks assembly of the perinucleolar compartment | PC3M PTB-GFP, PNC prevalence imaging, 16 h; active compounds read low | activity change (PNC), negative = inhibition, % at 10 µM | 140,000 compounds, 3.1% hits | AID 2417;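 active = readout at or below -70, meaning at least 70% loss of cells showing the perinucleolar compartment, a nuclear body marking cancer cells; inconclusive = readout between -30 and a set limit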;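 also: plate controls were DMSO wells for no effect and camptothecin positive control wells for full effect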
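Read-out is percentage of cells bearing a perinucleolar compartment, from automated 20x imaging of fixed, Hoechst-stained PC3M PTB-GFP cells. Cells were seeded 4 h, then exposed 16 h to compound (23 nl of library stock) in duplicate plates.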
HPGD inh = inhibitors of human 15-hydroxyprostaglandin dehydrogenase (HPGD) | purified HPGD, NADH fluorescence kinetic, PGE2 substrate | Potency, µM, for inactives: at the top dose activity change, negative = inhibition, actives largely listed as inhibitors | 150,000 compounds, 4.3% hits | AID 894; also: potency is read from the fitted curve at half-maximal effect
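20 nM HPGD preincubated 15 min at room temperature with compound in 50 mM Tris-HCl pH 8, 0.01% Tween 20. Started with 1 mM NAD+ and 30 uM prostaglandin E2; NADH fluorescence (360/450 nm) read 5 times over 30-s intervals, last minus first.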
ALDH1A1 block = ALDH1A1 (human) enzyme inhibition | P00352 | Purified ALDH1A1, NADH fluorescence, propionaldehyde substrate | Potency, µM (doses to about 75.3 µM), for the others: at the top dose activity, negative = inhibition, most hits filed as inhibitors | 220,000 compounds, 7.3% hits;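 also: potency is read from the fitted curve at half-maximal effect; plate controls were no enzyme wells and a reference inhibitor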
Target sequence (P00352 whole entry, looked up): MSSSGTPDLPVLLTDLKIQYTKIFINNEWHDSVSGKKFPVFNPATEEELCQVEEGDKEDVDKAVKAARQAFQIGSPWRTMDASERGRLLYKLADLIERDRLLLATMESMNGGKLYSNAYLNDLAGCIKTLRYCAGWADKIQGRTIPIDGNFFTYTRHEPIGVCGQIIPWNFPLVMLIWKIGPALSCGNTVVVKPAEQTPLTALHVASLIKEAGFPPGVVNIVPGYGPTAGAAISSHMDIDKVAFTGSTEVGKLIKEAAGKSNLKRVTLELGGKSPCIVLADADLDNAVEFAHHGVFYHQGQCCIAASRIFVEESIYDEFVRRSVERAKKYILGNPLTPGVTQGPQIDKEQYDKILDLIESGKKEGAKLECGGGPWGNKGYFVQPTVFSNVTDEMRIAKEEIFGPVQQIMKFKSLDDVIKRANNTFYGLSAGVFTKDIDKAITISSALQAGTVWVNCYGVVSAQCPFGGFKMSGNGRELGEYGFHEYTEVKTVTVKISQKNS
* hit, by the source's call; ? = inconclusive; . = no result given; [ ] = another dose, or the depositor's remark. Hits are enriched below; roughly 11% of the tested compounds scored in any of these assays. Unless noted, calls follow the shape of the dose curve; as a rule, active = well fitted inhibition curve with a large enough effect (not every such curve was filed as active); inconclusive = small, poorly fitted or top-dose-only effect, or another doubt; inactive = no such curve, though single readings can be large or run the other way. Unless noted, % is scaled to controls: 0 for no effect and ±100 for the full control effect.

SMILES | PNC inhibitor | HPGD inh | ALDH1A1 block
COc1cc(C2CC(=O)N3CN(c4ccccc4C)CSC3=C2C#N)cc(OC)c1OC (configuration not stated) | 8 | 28µM* | 2.8µM*
CC(C)[C@H](NC(=O)OC(C)(C)C)c1nnc(S(=O)(=O)Cc2c(F)cccc2Cl)o1 | 21 | 5µM* | 0%
CC(C)(C)CC(=O)O/N=C(\N)c1ccncc1 | . | . | 6%
CCOc1ccc(OCc2ccc(C(=O)N3CCCC3)o2)cc1 | 26 | ? | 28µM*
COC(=O)Cn1c(C(=O)N2CCCC2)cc2c1C[C@H]1CN(C(=O)c3ccccc3)[C@@](Cc3ccccc3)(C(=O)OC)[C@@H]21 | . | -2% | -7%
CC(=O)c1cccc(NC(=O)C(CC(C)C)NC(=O)C2CCCCC2)c1 (configuration not stated) | . | . | 6%
O=C(OCC(=O)N1CCN(C(=O)c2ccco2)CC1)c1ccccc1O | 14 | -6% | -1%
O=C(Nc1ccccc1)C1=C[C@H](c2ccc3c(c2)OCO3)C[C@H](OCc2ccc(CO)cc2)O1 | . | . | 28µM*
O=C(CN(C(=O)CSc1nc2ccccc2o1)c1cccc(F)c1)NC1CCCCC1 | -5 | -4% | 6%
CSc1nc(-c2ccccc2)nc(N2CCOCC2)c1C(C)=O | . | . | 0%
COc1ccc([N+](=O)[O-])cc1NC(=O)C(C)OC(=O)c1cccnc1 (configuration not stated) | . | . | 7%
COc1ccc(C2Sc3nncn3N2Cc2ccc(C#N)cc2)cc1 (configuration not stated) | 15 | -7% | 10µM*
O=C(C1=C(O)C(=O)N(CCc2ccccc2)C1c1cccnc1)c1ccco1 (configuration not stated) | -20 | -32% | 18µM*
CCCCc1ccc(NC(=S)N2CCN(c3ncccn3)CC2)cc1 | . | . | -16%
CC1CCN(C(=O)CSc2nnc(CN3CCOCC3)n2-c2ccccc2)CC1 | ? | -12% | 1.3µM*
O=C1NCCCCC1NC1CC(=O)N(c2ccccc2)C1=O (configuration not stated) | -10 | -4% | -12%
Cc1ccc(N2NC(=O)/C(=C/c3ccc(-c4ccc(Cl)c(C(=O)O)c4)o3)C2=O)cc1 | . | . | 8.9µM*
O=C(NCc1nnc(SCC(=O)N2CCOCC2)o1)c1ccccc1F | . | . | -6%
CCN(c1ccccc1)S(=O)(=O)c1ccc(NC(=S)NC(=O)c2cccs2)cc1 | 4 | -21% | 6.3µM*
Cc1nc2cc(NC(=O)c3ccc(N4C(=O)CCC4=O)cc3)ccc2s1 | . | . | -9%
OCCN(CO)CO | . | -2% | 4%[13.5 µM]
COc1ccc2c(c1)-c1nc(/N=C/c3ccc(O)c(OC)c3)sc1CC2 | -8 | -26% | 25µM*
O=C(Cn1c(=O)n(-c2ccc(F)cc2)c(=O)c2sccc21)NC1CCCCC1 | . | . | -5%
Cc1cccc(Oc2nc(CN3CCOCC3)nc3sc4c(c23)CCCC4)c1 | -104* | -16% | ?
C/C(=N\NC(N)=O)c1ccccc1Cl | . | . | 25%
SMILES | PNC inhibitor | HPGD inh | ALDH1A1 block
CC1(C)N(OCc2ccccc2)C(=O)C(=O)N(OCc2ccccc2)C1(C)C | 2 | -4% | 10%
CCCCOC(=O)Nc1ccc(C(=O)OC)cc1 | 29 | -23% | 2%
CC[C@H](C)[C@H](NC(N)=O)C(=O)Nc1ccc2c(c1)OCO2 | . | . | -1%
O=C(Nc1cc(Cl)ccn1)C1CCN(S(=O)(=O)c2cccs2)CC1 | -14 | -3% | 8.9µM*
CCOC(=O)c1c(NC(=O)C(C)N2CCN(C(=O)c3ccco3)CC2)sc2c1CCCC2 (configuration not stated) | -21 | ? | 22µM*
Cc1cc(C)n(-c2ncnc3ccccc23)n1 | . | . | 9%
COc1ccccc1CNC(=O)C(=O)NCC1CCCO1 (configuration not stated) | -28 | -9% | -3%
CC(=O)OCC(=O)Nc1ccc(Cl)cc1Cl | 11 | 20µM* | 1%
O=C(CN1N=C(c2ccc(Cl)cc2)CCC1=O)NCc1cccnc1 | 10 | -20% | 1%
Cc1ccc(SCC(=O)N2CCOCC2)cc1 | -2 | -14% | 0%
COc1ccc(CCNc2oc(COc3ccccc3)nc2C#N)cc1 | 19 | -31% | ?
Cc1cccc(C)c1NC(=O)NC1CC2CCC(C1)N2Cc1cccs1 (configuration not stated) | -83* | -3% | -18%
CCN(CC(=O)Nc1ccc2c(c1)OCO2)Cc1nc2ccccc2c(=O)[nH]1 | 23 | -6% | ?
Cc1c(C#N)c(N=CN(C)C)c(C(=O)c2ccccc2)n1-c1ccc(Br)cc1 | -19 | -1% | 5%
COC(=O)c1ccc(C(=O)OC)c(NC(=S)N2CCN(c3cccc(Cl)c3)CC2)c1 | 24 | -13% | -3%
Cc1nc(C(C)N(C)Cc2nc(-c3ccc4c(c3)OCO4)no2)c(C)s1 (configuration not stated) | . | . | -8%
COc1ccc(OCC#CCNC(C)(C)C)cc1 | 13 | -7% | ?
CC1CCc2c(sc(NC(=O)CN3CCN(C(=O)c4ccco4)CC3)c2C#N)C1 (configuration not stated) | -117* | -28% | ?
CCOC(=O)C1CCCN(Cc2nc(Cc3ccccc3Cl)no2)C1 (configuration not stated) | . | . | -13%
O=C(NCCc1ccccc1)C1CCN(C(=O)c2ccc([N+](=O)[O-])cc2)CC1 | . | . | -3%
CC(C)(C)c1ccc([C@@H](O)CCCN2CCC(C(O)(c3ccccc3)c3ccccc3)CC2)cc1 | . | -7% | -9%[20.9 µM]
CC#CC(=O)N1CCC(CCc2ccccc2)(C(=O)OCC)CC1 | . | . | 5%
COc1ccc(CCCC(=O)NC2CCCCC2C)c(C)c1 (configuration not stated) | 6 | 3.5µM* | 16µM*
Cc1ccc(-n2cccc2/C=C2\C(=N)N3N=C(C(C)C)SC3=NC2=O)cc1 | . | . | 16µM*
CC(C)C(=O)Nc1ccc(S(=O)(=O)Nc2nccc(/C=C/c3ccccc3)n2)cc1 | 13 | -10% | ?
SMILES | PNC inhibitor | HPGD inh | ALDH1A1 block
CCOC(=O)c1c(NC(=O)CSc2nnc(-c3ccco3)o2)sc(C)c1C | 110 | -22% | 8.9µM*
Cc1ccc(OCC(=O)N2CCOCC2)cc1C | -30 | -13% | -5%
COc1ccccc1-c1cc(C(=O)N/N=C/C=C/c2ccccc2[N+](=O)[O-])c2ccccc2n1 | 0 | -2% | -5%
Cc1cc(C)c2c(-c3ccc(-c4ccc(C(F)(F)F)cc4)cc3)cc(=O)oc2c1 | . | -8% | -6%
CC(C)OCCCNC(=S)Nc1ccc(S(N)(=O)=O)cc1 | ? | 7.9µM* | 1%
CC(=O)OCC(=O)Nc1ccc([N+](=O)[O-])cc1Cl | . | . | 8%
COc1ccc(CCC(=O)N2CCN(S(=O)(=O)c3ccc4ccccc4c3)CC2)cc1 | -24 | -19% | 14µM*
CCOC(=O)c1c(NC(=O)c2cc(-c3cccc(O)c3)on2)sc(C(C)=O)c1C | 39 | -7% | ?
CN1CCN(C(=O)C2=C[C@@H](c3ccccc3)C[C@@H](OCc3ccc(CO)cc3)O2)CC1 | . | . | 13µM*
C=CCSc1nnc2c(n1)[nH]c1c(C)cccc12 | 31 | 16µM* | ?
COc1ccc(NC(=O)CN2C(=O)N(C)Cc3ccccc32)c(C)c1 | . | . | 13%
CC(c1ccon1)N(C)Cc1cn(Cc2ccccc2)nc1-c1ccc2c(c1)OCO2 (configuration not stated) | . | . | 2%
O=C(/C=C/c1ccc(F)cc1)Nc1ccc2[nH]c(=O)[nH]c2c1 | . | . | 13%
CCOc1ccc(C(C)=O)cc1N1C(=O)C2C3C=CC(C3)C2C1=O (configuration not stated) | ? | 0% | 10%

Bioassay records from PubChem BioAssay.
